Most compounds without a hit are left out; they make up all but 0.34% or so of the library.
Chronic BCR inh = chronic active BCR signaling inhibition; 340,000 compounds, 0.05% hits; Potency, µM (top dose mostly 46.1 µM), actives largely listed as inhibitors; ABC-DLBCL IkBa-CBG/CBR reporter, luminescence ratio, 4 h; active = well fitted inhibition curve with a large enough effect in the signal ratio, with a control signal flat, not every such curve was filed as active; inconclusive = small, poorly fitted or top-dose-only effect, or effect the other way, or a change in a side signal; the % refers to the signal ratio
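Compounds up to 46 uM were incubated four hours with TMD8 cells whose green CBG68 luciferase is fused to IkappaBalpha; red CBR luminescence normalised the signal, and concentration-effect curves were fitted to fusion, red and ratio data.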
Tb PFK inh = T. brucei PFK enzyme inhibition | Potency, µM (top dose mostly 57.5 µM), actives largely listed as inhibitors | O15648 | T. brucei PFK, ADP-Glo luminescence | 330,000 compounds, 0.17% hits; note: nearly all actives have a fitted effect of over 60% in size
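Activity is normalized to no-enzyme wells (full inhibition) and 1.25 nM enzyme wells (no inhibition). Reaction: 0.5 mM F6P, 0.1 mM ATP, 45 min RT, ADP-Glo luminescence; concentration-response curves fitted and classed by quality.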
Pin1 inh = human Pin1 inhibition; 390,000 compounds, 0.009% hits; Potency, µM (top dose mostly 115 µM), hits mostly inhibitors; Q13526; Pin1 FP peptide displacement, HiFluor488, 10 min; AID 504891; active = well fitted inhibition curve with a large enough effect in the polarisation, with a control signal flat, not every such curve was filed as active; inconclusive = small, poorly fitted or top-dose-only effect, or effect the other way, or a change in a side signal; inactive = no such curve, though single readings can be large or run the other way; the % refers to the polarisation
Target sequence (Q13526 whole entry, looked up): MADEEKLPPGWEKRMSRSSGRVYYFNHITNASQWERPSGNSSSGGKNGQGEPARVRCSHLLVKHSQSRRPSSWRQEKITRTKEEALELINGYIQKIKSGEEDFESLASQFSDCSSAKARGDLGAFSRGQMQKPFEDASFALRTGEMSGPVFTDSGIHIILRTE
PI4K2A inh = PI4K2A (human) kinase inhibition. activity change, negative = inhibition, % at 76.9 µM. AID 1346378. 420,000 compounds, 0.13% hits. Q9BTU6. purified PI4K2A, ADP-Glo luminescence, 1 h; hits give low values; in the data active = activity change below about -50%; inconclusive = mostly about -30% to -49%
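ADP-Glo luminescence measured ADP generated by PI4K2A enzyme (4 ug/mL before mixing) with 1.2 mM PI substrate (pre-mix) and 300 microM ATP (pre-mix). Tris pH7.5 buffer with MgCl2, Triton X-100; 1 h reaction at ambient temperature.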
Tb PGK inh = blocks T. brucei phosphoglycerate kinase; P07378; PGK/GAPDH coupled, Kinase-Glo luminescence, 60 min; Potency, µM (titrated, usually from 57.5 µM), most hits filed as inhibitors; 380,000 compounds, 0.043% hits; note: nearly all actives have a fitted effect of over 60% in size
Target sequence (P07378 whole entry, looked up): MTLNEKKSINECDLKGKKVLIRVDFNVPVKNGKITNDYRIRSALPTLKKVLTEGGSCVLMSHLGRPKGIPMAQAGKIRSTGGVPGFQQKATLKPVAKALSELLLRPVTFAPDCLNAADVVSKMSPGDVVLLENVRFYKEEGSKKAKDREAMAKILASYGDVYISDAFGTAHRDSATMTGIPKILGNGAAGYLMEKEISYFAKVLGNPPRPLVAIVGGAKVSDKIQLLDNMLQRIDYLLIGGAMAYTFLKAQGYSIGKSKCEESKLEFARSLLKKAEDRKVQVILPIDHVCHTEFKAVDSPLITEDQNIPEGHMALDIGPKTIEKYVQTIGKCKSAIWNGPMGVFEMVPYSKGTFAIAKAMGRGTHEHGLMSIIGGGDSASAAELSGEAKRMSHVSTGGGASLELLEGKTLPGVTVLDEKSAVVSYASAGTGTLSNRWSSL
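Luminescent ATP detection (Kinase-Glo Plus) follows a 60-minute room-temperature incubation, with wells lacking PGK as controls. Buffer: 100 mM TEA (pH 7.6), 5 mM MgCl2, 0.01% Tween-20. Coupling enzyme GAPDH (100 nM final) supplies unstable 1,3-BPG in-well.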
Numbers stand for hits; n = inactive; u = inconclusive; x = not tested or not shown. Unless noted, calls come from the whole dose curve; as a rule, active = well fitted curve in the direction sought with a large enough effect; inconclusive = small, poorly fitted or top-dose-only effect, or another doubt; inactive = no such curve, though single readings can be large; an effect the other way counts as inactive or inconclusive.

SMILES	Chronic BCR inh	Tb PFK inh	Pin1 inh	PI4K2A inh	Tb PGK inh
O=C(COC(=O)Cc1c(F)cccc1Cl)Nc1ccc2[nH]c(=O)[nH]c2c1	n	n	u	n	n
O=C1/C(=C/C=C/c2ccco2)SC(=S)N1c1ccc(O)cc1	n	n	u	n	u
O=S(=O)(O)c1cc(O)c(N=Nc2ccc(O)cc2O)c2ccccc12	x	x	x	u	25.1µM
CC/C(=C\C(=O)c1ccncc1)Nc1ccc(O)cc1	u	n	n	-50	n
Cc1ccc(CC(=O)Nc2ccc(S(=O)(=O)N3CCOCC3)cc2)cc1	n	n	n	n	n
NS(=O)(=O)c1cc(C(=O)NN2C[C@H]3[C@H]4CCC(C4)[C@H]3C2)ccc1Cl	x	x	x	n	x
Cc1cc2c(s1)c1cnn(Cc3cc(Cl)ccc3F)c(=O)c1n2C	x	x	n	x	x
CCOC(=O)C1CCN(c2ccc(-c3cccs3)nn2)CC1	n	n	n	-69	u
CC(=O)C1=C(C)OC2(O)c3ccccc3C(=O)C12O (centres undefined)	u	n	u	-54	n
CC(=O)N(CC(=O)N(C)C)c1ccccc1	x	x	x	n	x
CCn1c(C)nc2cc(-c3nc4n(n3)Cc3ccccc3-4)ccc21	u	n	n	-69	u
CC1(C)O[C@@H]2C[C@H]3[C@@H]4CCC5=CC(=O)C=C[C@]5(C)[C@@H]4[C@@H](O)C[C@]3(C)[C@]2(C(=O)CO)O1	x	x	x	n	x
O=S1(=O)N=C(Oc2ccc(Cl)cc2)c2ccccc21	x	x	n	x	x
CCCC(CCC)(C(=O)OCC)C(=O)OCC	x	x	x	n	x
Oc1cncc(-c2cccnc2)c1	n	n	n	n	n
Cn1c(=O)[nH]c(=O)c2c1nc(SCCN1CCCCC1)n2Cc1ccccc1	u	n	n	n	n
Cc1cc2c(s1)c1cnn(Cc3ccccc3Br)c(=O)c1n2C	x	x	n	x	x
CCOc1ccc(OCc2cccc(C(=O)O)c2)cc1	u	n	n	-58	n
N#Cc1ccc2ccn(CC(=O)NC3CCCCC3)c2c1	n	n	n	n	n
Cc1ccccc1OCCn1c(=S)[nH]c2c(N)ncnc21	n	u	n	n	n
CCOc1ccc(C(=O)Nc2cc(C)ccn2)cc1	u	n	n	-72	u
C[C@](N)(Cc1ccc(O)cc1)C(=O)O	x	x	x	n	x
Cc1onc(-c2c(Cl)cccc2Cl)c1C(=O)Cl	x	x	x	n	x
CN(C)CCCNc1ncnc2ccc(-c3ccc4c(c3)OCO4)cc12	x	x	n	x	x
O=Cc1ccc2oc3nc4n(c(=O)c3c(=O)c2c1)CCCS4	n	u	u	-62	u
SMILES	Chronic BCR inh	Tb PFK inh	Pin1 inh	PI4K2A inh	Tb PGK inh
Cc1ccc(NS(=O)(=O)c2ccc3c(c2)CCC(C)(C)O3)cc1C	x	x	n	x	x
O=C1CCc2cc(S(=O)(=O)Nc3cccc4ccccc34)ccc2N1	x	x	n	x	x
COc1cc(SC#N)ccc1N=Cc1c(C)[nH]n(-c2cccc3ccccc23)c1=O	u	n	n	-52.6	n
O=C(Cc1nnc(CNC(=O)c2ccccc2)s1)Nc1ccc(C(F)(F)F)cc1Cl	x	x	n	x	x
Nc1ncnc(Nc2ccc(S(N)(=O)=O)cc2)n1	n	n	n	-65	n
CCCn1c(SCC(=O)c2cc(C)n(C3CC3)c2C)n[nH]c1=O	n	n	n	n	n
Cc1ccc(NS(=O)(=O)c2cc3c(cc2N(C)C)NC(=O)CC3)cc1C	x	x	n	x	x
Cc1cc(N2C(=O)c3ccccc3C2=O)no1	x	x	n	x	x
COc1cc(/C=N/NC(=O)c2ccccc2)ccc1O	u	n	n	n	n
CS(=O)(=O)c1ccc2c(c1)sc1nc(=O)c(/C=C3/C=CC(=O)C(O)=C3)c(N)n12	u	n	u	n	12.6µM
COc1ccc(C(=O)C=Cc2ccc(OCc3ccccc3)c(OC)c2)cc1OC	x	x	x	n	n
Cc1ccc(SSc2cc(C)ccc2N)c(N)c1	u	21µM	n	n	n
CC(C)C(=O)Nc1cccc(C(F)(F)F)c1	x	x	x	n	x
O=C(O)c1cccc2c1NC(C(=O)O)C1CC(Sc3ccccc3[N+](=O)[O-])C(Cl)C21 (centres undefined)	u	u	x	n	11µM
CCn1c(-c2ccc(C)cc2)n[nH]c1=S	n	n	n	n	n
COc1cc(/C=N/NC(=O)c2[nH]nc3c2CCc2ccccc2-3)ccc1O	21µM	n	n	n	n
COc1cc(F)c(S(=O)(=O)N2CCN(S(=O)(=O)c3cccs3)CC2)c(F)c1	x	x	n	x	x
O=C(CNC(=O)C1CCCCC1)OC(C(=O)Nc1cc(C(F)(F)F)ccc1Cl)c1ccccc1 (centres undefined)	x	x	n	x	x
COc1ccc2c(c1)sc1nc(-c3ccccc3)cn12	u	n	n	-60	u
CCc1cc(=O)oc2cc(C)c(CN3CCCC(C)C3)c(O)c12 (centres undefined)	n	u	u	-50.9	n
O=C(COC(=O)Cc1cccc(C(F)(F)F)c1)Nc1ccc2[nH]c(=O)[nH]c2c1	n	n	n	n	n
COc1cc(/C=C/[N+](=O)[O-])ccc1O	21µM	n	n	n	n
O=C(Cn1cnc2sc(-c3ccccc3)cc2c1=O)NCc1ccco1	n	n	n	u	12.6µM
O=C(Cc1ccccc1)N/N=C/c1cccnc1	n	n	n	n	n
Fc1cc(Br)ccc1CBr	x	x	x	n	x
SMILES	Chronic BCR inh	Tb PFK inh	Pin1 inh	PI4K2A inh	Tb PGK inh
COc1ccc(C[C@](C)(N)C(=O)O)cc1OC	23µM	n	n	n	n
COc1ccc(NC(=O)c2csc3c2CCCC3)cc1	n	n	n	-60.7	n
Cc1coc2c1c(C)cc1oc(=O)c(Cc3ccccc3)c(C)c12	n	n	n	-84.2	n
NNC(=O)c1oc2nc(-c3ccco3)cc(-c3ccco3)c2c1N	u	n	n	-57	n
CC[N+]1(CC)CCC(OC(=O)C(O)(c2ccccc2)c2ccccc2)C1 (centres undefined)	x	x	x	n	x
O=[N+]([O-])c1cc(F)c2cccnc2c1O	16µM	n	n	u	x
Cc1ccc(/C=C/c2nc3ccccc3[nH]2)cc1	u	x	n	-67	u
N#CN1CCC(NS(=O)(=O)c2ccc(F)cc2)CC1	x	x	n	x	x
O=S1(=O)N=C(Oc2ccc(C(F)(F)F)cc2)c2ccccc21	x	x	n	x	x
c1cncc(-c2cccnc2)c1	n	n	n	-64.8	n
O=C1C(=O)c2ccc(-c3ccccc3)cc2-c2ccccc21	u	n	n	-63.4	n
O=C(NCc1ccc2c(c1)OCO2)c1cccc(Cl)c1	n	n	n	n	n
O=C(NN1C(=O)/C(=C/C=C/c2ccco2)SC1=S)c1ccncc1	n	u	u	u	14.1µM
O=c1[nH]cc(N(CCCl)CCCl)c(=O)[nH]1	x	x	x	-67	x
CCCCCCc1c(C)c2c(cc(C)c3c(C)coc32)oc1=O	x	x	n	n	n
NC(=S)NNC(=O)Nc1ccc(Cl)c(Cl)c1	n	17µM	n	n	n
